The values that follow come from article PMC7862700, “An all-to-all approach to the identification of sequence-specific readers for epigenetic DNA modifications on cytosine”.

Common to all, as to experiment: DAPPL (digital affinity profiling via proximity ligation, sequencing); 10 mM Tris-HCl pH 7.5, 50 mM NaCl, 1 mM DTT, 4% glycerol, room temperature, 30 min; GST-TFs on glutathione beads, 16-mer random dsDNA library, 0.1% formaldehyde crosslink after washing; high values mean tight binding
What all share (settings): protein: recombinant; tags: N-terminal GST; dsDNA, one strand shown

In one assay the target is T1, ERG (Homo sapiens, UniProt P11308 1-479).
T1 sequence: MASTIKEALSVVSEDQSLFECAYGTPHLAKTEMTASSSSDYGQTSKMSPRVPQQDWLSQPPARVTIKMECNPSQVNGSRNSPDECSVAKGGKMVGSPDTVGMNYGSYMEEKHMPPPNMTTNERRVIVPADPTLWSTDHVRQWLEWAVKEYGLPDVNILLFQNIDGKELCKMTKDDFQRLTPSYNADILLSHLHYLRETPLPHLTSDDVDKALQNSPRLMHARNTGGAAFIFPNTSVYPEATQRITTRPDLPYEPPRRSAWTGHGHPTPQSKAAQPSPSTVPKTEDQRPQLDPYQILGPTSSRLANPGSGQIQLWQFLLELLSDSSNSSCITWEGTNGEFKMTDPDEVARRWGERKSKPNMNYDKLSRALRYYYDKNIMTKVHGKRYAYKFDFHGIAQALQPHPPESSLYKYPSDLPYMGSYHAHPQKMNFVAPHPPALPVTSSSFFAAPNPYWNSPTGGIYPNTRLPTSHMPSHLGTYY
In short, it runs like this:
(§1)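 Each value of binding signal is a hexamer's read frequency for a factor divided by the same hexamer's frequency in the tag-only sample. Barcoded, bead-captured GST fusions of human transcription factors made in yeast were pooled with that sample and incubated with 200 nmole of a random double-stranded 16-mer DNA library in Tris/NaCl/DTT/glycerol buffer at room temperature for 30 min. Washing, 0.1% formaldehyde crosslinking, proximity ligation, PCR and Illumina NextSeq500 sequencing followed.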

Another assay concerns the target SPI1 (Homo sapiens, UniProt P17947 1-270). Summed up:
as §1

Another assay addresses SPIB (Homo sapiens, UniProt Q01892 1-262). In short, it runs like this:
as §1

In another assay the target is ETV5 (Homo sapiens, UniProt P41161 1-510). In short, it runs like this:
as §1

For another assay, the target named is T2, ELK4 (Homo sapiens, UniProt P28324-2 1-405).
T2 sequence: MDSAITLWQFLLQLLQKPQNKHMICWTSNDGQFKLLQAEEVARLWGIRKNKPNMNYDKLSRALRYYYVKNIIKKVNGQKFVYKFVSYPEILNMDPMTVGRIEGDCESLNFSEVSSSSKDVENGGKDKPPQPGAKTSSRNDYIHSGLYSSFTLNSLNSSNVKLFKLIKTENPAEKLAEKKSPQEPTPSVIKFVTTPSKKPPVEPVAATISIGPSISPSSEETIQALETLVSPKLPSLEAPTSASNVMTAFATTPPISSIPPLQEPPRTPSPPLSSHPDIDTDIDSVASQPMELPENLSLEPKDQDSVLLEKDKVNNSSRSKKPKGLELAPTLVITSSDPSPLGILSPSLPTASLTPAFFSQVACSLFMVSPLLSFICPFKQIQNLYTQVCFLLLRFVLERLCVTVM
In short, it runs like this:
as §1

Another assay deals with ETV1 (Homo sapiens, UniProt P50549 1-477). In short, it runs like this:
as §1

In a further assay the target is T3, ETS2 (Homo sapiens, UniProt P15036 1-469).
T3 sequence: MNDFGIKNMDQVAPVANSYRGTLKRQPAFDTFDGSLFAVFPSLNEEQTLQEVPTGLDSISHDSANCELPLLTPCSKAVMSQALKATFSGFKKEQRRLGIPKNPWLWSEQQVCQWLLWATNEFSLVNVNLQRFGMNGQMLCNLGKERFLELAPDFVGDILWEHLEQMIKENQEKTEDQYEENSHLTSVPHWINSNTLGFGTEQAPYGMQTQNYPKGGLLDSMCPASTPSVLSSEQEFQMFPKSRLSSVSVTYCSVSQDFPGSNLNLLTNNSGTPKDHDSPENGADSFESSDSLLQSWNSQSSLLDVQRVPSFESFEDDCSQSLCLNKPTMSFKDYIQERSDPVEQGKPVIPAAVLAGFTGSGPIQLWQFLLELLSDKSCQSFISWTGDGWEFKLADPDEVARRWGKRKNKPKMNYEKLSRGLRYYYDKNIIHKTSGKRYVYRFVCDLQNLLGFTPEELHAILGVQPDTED
Summed up:
as §1

For a further assay, the target named is T4, ETV7 (Homo sapiens, UniProt Q9Y603 1-341).
T4 sequence: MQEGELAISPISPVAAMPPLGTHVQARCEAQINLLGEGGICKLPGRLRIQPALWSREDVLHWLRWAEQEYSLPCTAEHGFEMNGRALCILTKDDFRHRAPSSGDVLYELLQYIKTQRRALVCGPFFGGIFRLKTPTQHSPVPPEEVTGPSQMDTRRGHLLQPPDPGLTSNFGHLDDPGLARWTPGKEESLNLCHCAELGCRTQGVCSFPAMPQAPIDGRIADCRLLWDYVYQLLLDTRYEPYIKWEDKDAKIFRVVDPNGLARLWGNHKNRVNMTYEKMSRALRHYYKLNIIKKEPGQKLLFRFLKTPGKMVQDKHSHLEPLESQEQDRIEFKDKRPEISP
Summed up: as §1

The next assay has as its target T5, ETV3 (Homo sapiens, UniProt P41162-2 1-143).
T5 sequence: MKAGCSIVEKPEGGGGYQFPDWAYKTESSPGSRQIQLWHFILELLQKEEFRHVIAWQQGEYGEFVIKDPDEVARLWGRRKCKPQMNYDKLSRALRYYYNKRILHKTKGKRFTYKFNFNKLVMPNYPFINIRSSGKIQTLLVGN
In short, it runs like this:
as §1

The target in a further assay is ETV6 (Homo sapiens, UniProt P41212 1-452). Summed up:
as §1

Sequence of ETV6 (P41212 whole entry): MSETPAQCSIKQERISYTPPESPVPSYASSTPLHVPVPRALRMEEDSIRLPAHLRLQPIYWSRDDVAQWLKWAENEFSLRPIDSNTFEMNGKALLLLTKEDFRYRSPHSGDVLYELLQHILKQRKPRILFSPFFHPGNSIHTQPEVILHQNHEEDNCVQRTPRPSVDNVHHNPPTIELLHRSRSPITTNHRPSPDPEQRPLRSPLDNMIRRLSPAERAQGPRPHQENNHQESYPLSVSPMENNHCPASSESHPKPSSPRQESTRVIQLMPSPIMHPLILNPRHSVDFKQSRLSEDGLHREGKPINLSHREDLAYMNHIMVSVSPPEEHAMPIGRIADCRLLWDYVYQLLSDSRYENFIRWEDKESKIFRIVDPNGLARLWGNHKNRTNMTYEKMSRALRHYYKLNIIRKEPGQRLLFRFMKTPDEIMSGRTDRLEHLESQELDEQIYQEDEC
Sequence of ETV5 (P41161 whole entry): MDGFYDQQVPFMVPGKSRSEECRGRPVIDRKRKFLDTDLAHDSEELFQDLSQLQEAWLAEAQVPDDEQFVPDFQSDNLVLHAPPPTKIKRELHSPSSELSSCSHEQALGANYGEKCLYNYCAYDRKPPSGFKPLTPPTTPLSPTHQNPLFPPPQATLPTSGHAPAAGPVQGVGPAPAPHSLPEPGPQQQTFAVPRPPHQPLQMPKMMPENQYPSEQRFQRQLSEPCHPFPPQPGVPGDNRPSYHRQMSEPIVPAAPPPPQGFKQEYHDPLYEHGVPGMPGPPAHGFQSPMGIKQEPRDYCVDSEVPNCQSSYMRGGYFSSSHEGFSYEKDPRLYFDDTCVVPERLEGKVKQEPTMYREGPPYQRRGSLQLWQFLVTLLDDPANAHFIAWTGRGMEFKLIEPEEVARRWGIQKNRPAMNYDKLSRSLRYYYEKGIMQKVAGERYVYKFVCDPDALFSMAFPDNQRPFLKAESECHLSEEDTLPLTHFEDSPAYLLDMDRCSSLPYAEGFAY
Sequence of SPIB (Q01892 whole entry): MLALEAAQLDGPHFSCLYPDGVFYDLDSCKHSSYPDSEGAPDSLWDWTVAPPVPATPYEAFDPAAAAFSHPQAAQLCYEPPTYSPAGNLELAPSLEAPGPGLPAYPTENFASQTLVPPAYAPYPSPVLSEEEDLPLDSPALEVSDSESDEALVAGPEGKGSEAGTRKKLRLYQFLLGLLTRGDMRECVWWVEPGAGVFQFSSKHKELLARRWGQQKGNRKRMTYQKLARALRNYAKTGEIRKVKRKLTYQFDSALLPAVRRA
Sequence of ETV1 (P50549 whole entry): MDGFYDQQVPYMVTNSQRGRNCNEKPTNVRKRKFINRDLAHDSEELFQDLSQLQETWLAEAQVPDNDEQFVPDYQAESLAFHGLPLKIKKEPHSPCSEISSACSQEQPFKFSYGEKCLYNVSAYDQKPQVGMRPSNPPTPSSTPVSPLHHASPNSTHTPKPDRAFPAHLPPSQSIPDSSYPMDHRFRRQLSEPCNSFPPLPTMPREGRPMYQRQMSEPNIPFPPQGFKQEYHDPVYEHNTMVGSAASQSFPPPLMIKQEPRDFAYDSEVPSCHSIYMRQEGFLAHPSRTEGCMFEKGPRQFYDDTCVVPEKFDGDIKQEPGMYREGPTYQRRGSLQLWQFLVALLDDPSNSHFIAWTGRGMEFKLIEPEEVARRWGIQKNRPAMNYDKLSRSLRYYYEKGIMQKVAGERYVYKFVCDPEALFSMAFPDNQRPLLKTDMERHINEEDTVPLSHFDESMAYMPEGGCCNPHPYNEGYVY

Regarding TGGAAG, the binding signal is 1.05 fold enrichment (6-mer frequency, TF over GST control) in the assay with ERG; 1.08 fold enrichment (6-mer frequency, TF over GST control) with SPI1; 1.11 fold enrichment (6-mer frequency, TF over GST control) in the assay with SPIB; 1.03 fold enrichment (6-mer frequency, TF over GST control) with ETV5; 1.06 fold enrichment (6-mer frequency, TF over GST control) in the assay with ELK4; 1.02 fold enrichment (6-mer frequency, TF over GST control) in the assay with ETV1. In addition, the binding signal with ETS2 was 1.01 fold enrichment (6-mer frequency, TF over GST control); in the assay with ETV7, 1.13 fold enrichment (6-mer frequency, TF over GST control); with ETV3 it was 1.07 fold enrichment (6-mer frequency, TF over GST control); with ETV6, 1.19 fold enrichment (6-mer frequency, TF over GST control).
